BAZ2B block – blocks human BAZ2B; AlphaScreen BAZ2B-H3K14Ac peptide displacement; Potency, µM (highest dose often 114 µM), most hits filed as inhibitors; 360,000 compounds, 4.4% hits; AID 504333; note: nearly all actives have a fitted effect of over 60% in size
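Multi-concentration screen (max 110 uM) measuring displacement of acetylated histone H3 peptide from BAZ2B by AlphaScreen, using 50 nM protein, 50 nM peptide and 10 ug/mL streptavidin donor plus Ni-chelate acceptor beads.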
Sfp inh – inhibitors of Bacillus subtilis Sfp phosphopantetheinyl transferase. Q9F4F7. Biochemical Sfp PPTase activity, qHTS. Potency, µM, usual class: inhibitors. 310,000 compounds, 3.5% hits. AID 1490;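 note: the enzyme is Sfp with the accession as filed and its product quenches rhodamine fluorescence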
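Fluorescence-quenching assay with 15 nM Sfp, 5 uM rhodamine-CoA and 12.5 uM BHQ-2-labelled ybbR peptide in pH 7.6 Hepes/MgCl2 buffer. Enzyme was pre-incubated with compound for 15 min at room temperature. Rate was taken from the 30-min fluorescence change (525/598 nm).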
PLK1 PBD block – inhibitors of human PLK1 polo-box domain binding | AID 720504 | 360,000 compounds, 2.8% hits | Potency, µM, actives largely listed as inhibitors | Plk1 PBD binding of FITC phosphopeptide, fluorescence polarization | P53350; note: series mostly up to about 57 µM; nearly all actives have a fitted effect of over 65% in size
JMJD2A Tudor inh – inhibitors of human JMJD2A Tudor domain; O75164; AlphaScreen JMJD2A-Tudor / H3K4me3 peptide binding; Potency, µM (highest dose often 114 µM), usual class: inhibitors; 390,000 compounds, 4.4% hits; note: nearly all actives have a fitted effect of over 50% in size
G9a block – G9a (human) methyltransferase inhibition; Q96KQ7; G9a H3K9 monomethylation, AlphaScreen, 2 h; Potency, µM (titrated, usually from 102 µM), hits mostly inhibitors; 350,000 compounds, 8.8% hits; note: nearly all actives have a fitted effect of over 75% in size
Target sequence (Q96KQ7 913-1193 limits assumed): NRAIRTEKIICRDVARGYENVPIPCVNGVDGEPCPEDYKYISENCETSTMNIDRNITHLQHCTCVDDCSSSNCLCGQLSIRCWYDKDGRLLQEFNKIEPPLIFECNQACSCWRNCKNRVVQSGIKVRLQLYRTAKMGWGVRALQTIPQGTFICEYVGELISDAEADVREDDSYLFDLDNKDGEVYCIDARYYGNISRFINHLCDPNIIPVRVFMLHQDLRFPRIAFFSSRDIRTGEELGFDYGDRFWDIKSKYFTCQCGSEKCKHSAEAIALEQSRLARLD
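AlphaScreen read-out: biotin-H3K9 peptide (500 nM) methylation by 20 nM enzyme with 20 uM SAM, 2 h at room temperature after 15 min compound preincubation; anti-monomethyl H3K9 antibody plus donor/acceptor beads, 10 min dark.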
HP1b binding inh – inhibitors of HP1-beta chromodomain binding to methylated histone tails; AID 540317; Potency, µM (highest dose often 114 µM), most hits filed as inhibitors; AlphaScreen HP1-beta / biotin-H3K9me3 peptide binding; 390,000 compounds, 0.56% hits; note: nearly all actives have a fitted effect of over 70% in size
Target sequence (P83916 whole entry, looked up): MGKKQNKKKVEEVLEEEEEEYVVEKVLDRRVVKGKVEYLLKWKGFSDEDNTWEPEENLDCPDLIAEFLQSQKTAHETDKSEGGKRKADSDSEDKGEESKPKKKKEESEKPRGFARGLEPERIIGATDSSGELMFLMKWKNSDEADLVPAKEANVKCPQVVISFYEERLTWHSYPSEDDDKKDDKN
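HP1-beta protein (50 nM final) preincubated 30 min at room temperature with biotinylated H3(1-18)K9me3 peptide (50 nM) in PBS pH 7.4, 0.01% Tween-20, then compound added for 30 min. AlphaScreen streptavidin donor/nickel chelate acceptor beads (10 ug/mL final), 30 min dark, luminescence read.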
Large screens that a line does not name were inactive; ! = repeats disagree. Rows were chosen to be rich in hits. Some 12% of all compounds tested hit in one or more screens of this group. Calls come from the whole dose curve; as a rule, active = well fitted curve in the direction sought with a large enough effect; inconclusive = small, poorly fitted or top-dose-only effect, or another doubt; inactive = no such curve, though single readings can be large; an effect the other way counts as inactive or inconclusive.

CSC1=N/C(=C\c2ccccc2F)C(=O)S1	Sfp inh 56µM, G9a block 45µM
C[C@H]1CN([C@@H](C)CO)C(=O)CCCn2nncc2CO[C@H]1CN(C)S(=O)(=O)c1cccc(C#N)c1	none (no result: BAZ2B block, Sfp inh, JMJD2A Tudor inh, G9a block, HP1b binding inh)
Cc1ccc(/C=C2/SC(=O)NC2=S)o1	BAZ2B block 50µM, Sfp inh 22µM, PLK1 PBD block 19µM, JMJD2A Tudor inh 40µM, G9a block 18µM, HP1b binding inh inconclusive
Cc1cc(-c2csc(N)n2)c(C)n1CCC(C)C	BAZ2B block inconclusive, Sfp inh 50µM, JMJD2A Tudor inh 50µM, G9a block 10µM
Cc1sc2ncnc(N3CCCC(C)C3)c2c1C (centres undefined)	G9a block 56µM
COc1ccc(OCc2ccc(-c3nc(C#N)c(NCc4ccc(F)cc4)o3)o2)cc1	BAZ2B block inconclusive, JMJD2A Tudor inh inconclusive, G9a block 4µM (no result: Sfp inh, PLK1 PBD block)
O=C(CSc1nnc2ccc(-c3ccco3)nn12)Nc1ccccc1F	BAZ2B block inconclusive, G9a block 14.1µM (no result: Sfp inh)
CN(C)c1ccc(/C=C2\C(=O)Nc3ccccc32)cc1	Sfp inh 56µM!, G9a block 14µM (no result: BAZ2B block, PLK1 PBD block, JMJD2A Tudor inh, HP1b binding inh)
CCOc1cc(CNCCSc2nnnn2-c2ccccc2)cc(Cl)c1OC	none (no result: Sfp inh, PLK1 PBD block)
O=C1C=C(c2ccc3c(c2)OCO3)C[C@@H](c2ccc(Cl)cc2)C1	none (no result: Sfp inh)
CN(c1ccc(Cl)cc1)c1cc(=O)n(C)c2ccccc12	none
O=C(NNS(=O)(=O)c1ccccc1[N+](=O)[O-])c1ccccc1Cl	none
O=C(COC(=O)Cc1ccc(F)cc1)Nc1ccc2[nH]c(=O)[nH]c2c1	G9a block 50µM (no result: Sfp inh)
O=C(Nc1nc(-c2ccccn2)cs1)c1cc(S(=O)(=O)N2CCOCC2)ccc1F	BAZ2B block 22.4µM, PLK1 PBD block inconclusive, JMJD2A Tudor inh 79.4µM, G9a block inconclusive (no result: Sfp inh)
CCCCOc1ccc(C2CCC(C(C)=O)C(C)C2)cc1 (centres undefined)	none (no result: G9a block)
CCCC[C@H]1C2=C3[C@@H](CC(C(=O)OC)=C[C@@H](C(=O)OC)[C@H]3C(C)(C)C2=O)n2c(=O)n(C)c(=O)n21	none (no result: BAZ2B block, PLK1 PBD block, G9a block)
Cc1ccc(Cn2ncc3c(NCCCN(C)C)ncnc32)cc1	G9a block inconclusive
CCn1c(O)c(N=N)c2ccccc21	none
COCCOC(=O)C1=C(C)NC(C)=C(C(=O)OCCOC)C1/C=C/c1ccccc1OC	none
Fc1ccccc1-n1ncc2c1ncn1nc(COc3ccc(Cl)cc3)nc21	none (no result: Sfp inh, PLK1 PBD block)
C#CCN1C(C)=C(C(=O)OC)C(c2cccc([N+](=O)[O-])c2)C(C(=O)OCC)=C1C (centres undefined)	G9a block 11.2µM! (no result: Sfp inh)
Cc1ccc(NNC(=O)C(O)(c2cccc(C(F)(F)F)c2)c2cccc(C(F)(F)F)c2)cc1	G9a block 31.6µM
Cc1ccccc1NC(=S)/C(=C(\[O-])c1ccc(C)c([N+](=O)[O-])c1)[n+]1ccccc1	BAZ2B block inconclusive, G9a block inconclusive
CN1/C(=C\C=[N+](C)c2ccccc2)C(C)(C)c2ccccc21	Sfp inh inconclusive, JMJD2A Tudor inh 35.5µM, G9a block inconclusive
O=C(CN1c2ccc(Br)cc2-c2ccccc2S1(=O)=O)N1CCCCC1	none (no result: Sfp inh, PLK1 PBD block)
Cc1[nH]c(C(=O)O)c(C#N)c1C(=O)c1ccccc1	PLK1 PBD block inconclusive, G9a block inconclusive
COc1cc(OC)c(NC(=O)c2c(N3CCCC3=O)c3cc(C)ccc3n2C)cc1Cl	none (no result: Sfp inh, PLK1 PBD block)
Cc1[nH]c2ccccc2c1CCO	none
Cc1nc(N2CCOCC2)c2nc(-c3ccccc3)n(CC(C)(C)CN(C)C)c2n1	none (no result: BAZ2B block, PLK1 PBD block, JMJD2A Tudor inh, G9a block, HP1b binding inh)
CCOC(=O)N1CCN(C(=O)Cn2ncc3ccccc32)CC1	PLK1 PBD block 29.9µM, JMJD2A Tudor inh 79.4µM
CC[n+]1c(/C=C2\C=C(C)CC(C)(C)C2)sc2ccccc21	BAZ2B block 56.2µM, Sfp inh 11.2µM, PLK1 PBD block 21.2µM, JMJD2A Tudor inh 39.8µM, G9a block inconclusive
O=C(O)c1cccnc1SCC(=O)N1CCCc2ccccc21	BAZ2B block 79µM, JMJD2A Tudor inh inconclusive
Cc1ccc(Cl)cc1NC(=O)CCCn1c(=O)c2cccn2c2ccccc21	G9a block inconclusive (no result: Sfp inh, PLK1 PBD block)
Cc1cc(OC(C)C(=O)N2CCC(c3nc4ccccc4o3)CC2)ccc1Cl (centres undefined)	JMJD2A Tudor inh inconclusive (no result: Sfp inh, PLK1 PBD block)
CC(Oc1ccc([N+](=O)[O-])cc1)C(=O)NCC1CCCO1 (centres undefined)	none
CCCC(NC(=O)Cc1c(C)c2cc3c(C)c(C)oc3c(C)c2oc1=O)C(=O)N[C@@H](Cc1ccccc1)C(=O)O (some centres undefined)	BAZ2B block 50µM, PLK1 PBD block inconclusive, JMJD2A Tudor inh 56µM, HP1b binding inh inconclusive
O=C1Cc2cc(S(=O)(=O)N3CCCCC3)cc3c2N1CCC3	none (no result: Sfp inh, PLK1 PBD block)
CSc1nnc(-c2ccccc2N=Cc2c(C)[nH]n(-c3ccccc3)c2=O)c(=O)[nH]1	BAZ2B block inconclusive
COc1cc(/C=N/NS(=O)(=O)c2ccc3ccccc3c2)ccc1OCc1ccc(C(=O)O)cc1	G9a block 50µM
COc1ccc(CNc2nc3c(-c4ccc(C)cc4)nnn3c3ccccc23)cc1	none (no result: Sfp inh, PLK1 PBD block)
CC(=N\NC(=O)c1ccccc1)/C(=N/O)C(=O)Nc1ccccc1	BAZ2B block 56.2µM
Cn1c(SCc2ccc(Cl)cc2)nnc1C1CC1	G9a block 32µM
C/C(=N\Nc1ccc(Cl)c(C(=O)O)c1)c1ccccn1	Sfp inh 79µM (no result: G9a block)
O=C(NCc1nnnn1-c1ccc(F)cc1)c1ccc(S(=O)(=O)N2CCOCC2)cc1	none (no result: BAZ2B block, Sfp inh, JMJD2A Tudor inh, G9a block, HP1b binding inh)
CC(=O)c1ccc(NC(=O)c2sc(-n3nc(C)c(Cc4ccc5c(c4)OCO5)c3C)nc2C)cc1	JMJD2A Tudor inh 79.4µM (no result: Sfp inh, PLK1 PBD block)
Cc1ccc(C(=O)CSc2nc3ccccc3c(=O)[nH]2)cc1	G9a block 45µM
Cc1cccc(NC(=O)CN2CCN(CC(=O)Nc3cccc(C)c3)CC2)c1	G9a block 50µM
COc1cccc(C(=O)N/N=C(\C)CC(=O)Nc2ccc(N(C)C)cc2)c1	BAZ2B block 56.2µM (no result: G9a block)
CC(C)C[C@@H](CNCC(=O)[C@H](CC(C)C)NC(=O)c1[nH]cnc1C(=O)N[C@H](CN)CC(C)C)NC(=O)c1nc[nH]c1C(=O)N[C@@H](CC(=O)O)C(=O)O	JMJD2A Tudor inh 79.4µM (no result: BAZ2B block, Sfp inh, G9a block)
O=C(COC(=O)c1ccccn1)NCc1cccs1	none (no result: Sfp inh)
CN(C(=O)c1cnc(N2CCN(c3ncccn3)CC2)c2ccccc12)c1ccc(Cl)cc1	Sfp inh 56.2µM
COc1cc2cc(C(c3nnnn3C3CCCC3)N3CCc4ccccc43)c(=O)[nH]c2cc1OC (centres undefined)	G9a block 45µM
Cc1nnc(N/N=C/c2c(Cl)cccc2Cl)n1N	BAZ2B block 50µM, Sfp inh inconclusive
COc1cc(C2C(C(=O)c3ccc(C)o3)=C(O)C(=O)N2CCN2CCOCC2)ccc1OCCC(C)C (centres undefined)	JMJD2A Tudor inh inconclusive, G9a block 31.6µM
COc1cc(NC(=O)CN(c2ccc(C)cc2)S(=O)(=O)c2c(C)noc2C)cc(OC)c1	none
Cc1cc(S(=O)(=O)Nc2ccc(C(=O)NCCCN3CCCC3=O)cc2)ccc1F	none (no result: Sfp inh)
